Results on 13 compounds are retold here after PubChem BioAssay (EPA / NIEHS).

Structures are written as SMILES. “And” between values parts separate entries of the source, which are not always exact repeats. Identical values can stand only once. Inconclusive results are not listed. The source made the active and inactive calls. How the source made its calls: active means hit-call score of the fitted dose curve at least 0.9, where 1 is the maximum; inconclusive means response in the unintended direction; inactive means score below 0.9.

The target of assay [1] is human AKT serine/threonine Kinase 1 (AKT1), AKT1 (gene 207) (UniProt P31749). Briefly: NVS_ENZ_hAKT1: NovaScreen (NVS) Enzymatic Assay for human AKT serine/threonine Kinase 1 (AKT1) (AID 2283138). The method, boiled down: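 Cell-free recombinant enzyme with substrate; activity read by fluorescence intensity after electrophoretic mobility shift separating substrate from product, 1 h after dosing. Single-concentration duplicates at 25 uM, then singleton concentration-response up to 50 uM; loss of signal versus DMSO.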

Assay [2] concerns the target human Ephrin type-B Receptor 1 (EphB1), EPHB1 (gene 2047) (UniProt P54762). The assay can be described thus: NVS_ENZ_hEphB1: NovaScreen (NVS) Enzymatic Assay for human Ephrin type-B Receptor 1 (EphB1) (AID 2283154). Put shortly: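 Cell-free kinase assay with recombinant enzyme, fluorescent substrate and electrophoretic mobility-shift separation of substrate and product; read 1 h after dosing. Single-concentration duplicate screen at 25 uM; loss of signal versus DMSO baseline.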

A further assay concerns the target CDK2 (gene 1017) (UniProt P24941). The assay can be described thus: NVS_ENZ_hCDK2: NovaScreen (NVS) Enzymatic Assay for human Cyclin-Cependent Kinase 2 (CDK2) (AID 2283144). The method, boiled down:
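Cell-free recombinant human CDK2 with fluorescent substrate, product separated by electrophoretic mobility shift; 1 hr read. Primary screen at 25 uM in duplicate, actives retested in concentration-response up to 50 uM; loss of signal versus DMSO.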

In assay [3] the target is human Beta-secretase (BACE), BACE1 (gene 23621) (UniProt P56817). Briefly: NVS_ENZ_hBACE: NovaScreen (NVS) Enzymatic Assay for human Beta-secretase (BACE) (AID 2283140).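 Further: hits are inhibitors that reduce fluorescent substrate signal versus DMSO.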 Put shortly: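 Cell-free fluorescence-intensity assay of recombinant BACE1 expressed in SF9 cells, read 1 hour after dosing. Loss of signal indicates reduced protease activity, fitted relative to DMSO negative control. Primary screen at 25 uM in duplicate; actives followed in concentration series.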

For assay [4], the target named is human Aurora Kinase A - serine/threonine-protein Kinase 6 (AurA), AURKA (gene 6790) (UniProt O14965). The assay can be described thus: NVS_ENZ_hAurA: NovaScreen (NVS) Enzymatic Assay for human Aurora Kinase A - serine/threonine-protein Kinase 6 (AurA) (AID 2283142). The method, boiled down: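 Cell-free enzymatic assay with human Aurora A, 1 hour after dosing. Fluorescent substrate turnover detected after electrophoretic mobility shift separation of substrate and product. Screened at 25 uM, actives retested in concentration-response up to 50 uM.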

For assay [5], the target named is human AMP-activated Protein Kinase, alpha 1 (AMPKa1), PRKAA1 (gene 5562) (UniProt Q13131). Briefly: NVS_ENZ_hAMPKa1: NovaScreen (NVS) Enzymatic Assay for human AMP-activated Protein Kinase, alpha 1 (AMPKa1) (AID 2283130). The method, boiled down: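 Recombinant human AMPKα1 activity was measured cell-free by fluorescent substrate conversion with electrophoretic mobility-shift separation, 1 h after dosing. Duplicate single-point screening was at 25 uM; actives (≥30% inhibition) were retested in concentration-response up to 50 uM.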

Assay [6] concerns the target human AKT serine/threonine Kinase 2 (AKT2), AKT2 (gene 208) (UniProt P31751). The assay can be described thus: NVS_ENZ_hAKT2: NovaScreen (NVS) Enzymatic Assay for human AKT serine/threonine Kinase 2 (AKT2) (AID 2283141). The method, boiled down: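 Cell-free fluorescence/electrophoretic mobility shift readout of recombinant human AKT2 activity, 1 h after chemical dosing. Duplicate primary screen at 25 uM, then singleton concentration-response up to 50 uM; loss of signal versus DMSO baseline.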

Assay [7] addresses human Casein Kinase 2- alpha 2 beta 2 (CK2a2b2), CSNK2A1 (gene 1457) (UniProt P68400). The assay can be described thus: NVS_ENZ_hCK2a2b2: NovaScreen (NVS) Enzymatic Assay for human Casein Kinase 2- alpha 2 beta 2 (CK2a2b2) (AID 2283147). Put shortly: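 Cell-free recombinant CK2 α2β2 holoenzyme with a fluorescent peptide substrate; product separated by electrophoretic mobility shift and read 1 h after dosing. Single-point screen at 25 uM in duplicate; actives were followed with concentration-response up to 50 uM versus DMSO.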

The target of assay [8] is human Dual Specificity Protein Phosphatase 3 (DUSP3), DUSP3 (gene 1845) (UniProt P51452). The assay can be described thus: NVS_ENZ_hDUSP3: NovaScreen (NVS) Enzymatic Assay for human Dual Specificity Protein Phosphatase 3 (DUSP3) (AID 2283152).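 Further: phosphatase activity of recombinant human DUSP3 on a fluorogenic substrate without cells.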 Put shortly:
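Cell-free assay with recombinant human DUSP3 and fluorogenic substrate, read by fluorescence intensity. Primary screen ran duplicate at 25 uM; actives followed up in concentration series; loss of signal versus DMSO scored.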

The target of the next assay is Caspase-1 (Homo sapiens) (UniProt P29466). Briefly: NVS_ENZ_hCASP1: NovaScreen (NVS) Enzymatic Assay for human Caspase 1 (CASP1) (AID 2283132). Put shortly:
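Cell-free enzymatic assay with E. coli-expressed recombinant protein; fluorescence intensity read 1 hour after dosing. Single-concentration duplicate screen at 25 uM, then concentration-response up to 50 uM; activity fitted relative to DMSO, loss of signal meaning inhibition.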

Assay [9] addresses human Acid Phosphatase 1 (ACP1), ACP1 (gene 52) (UniProt P24666). Briefly: NVS_ENZ_hACP1: NovaScreen (NVS) Enzymatic Assay for human Acid Phosphatase 1 (ACP1) (AID 2283136). The method, boiled down: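 Recombinant enzyme expressed in Sf9 cells, tested cell-free; activity read by fluorescence with electrophoretic mobility shift separation of substrate and product, 1.5 h after dosing. Primary screen in duplicate at 25 uM, actives then run in concentration series; loss of signal versus DMSO.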

Assay [10] addresses human Caspase 5 (CASP5), CASP5 (gene 838) (UniProt P51878). Briefly: NVS_ENZ_hCASP5: NovaScreen (NVS) Enzymatic Assay for human Caspase 5 (CASP5) (AID 2283137). The method, boiled down:
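Recombinant E. coli-expressed human caspase 5 in a cell-free enzyme assay; fluorescence intensity read 2 hours after chemical dosing. Single-concentration duplicate screen at 25 uM, then concentration-response up to 50 uM for hits; DMSO negative control.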

Assay [11] has as its target human Elastase, ELANE (gene 1991) (UniProt P08246). Briefly: NVS_ENZ_hElastase: NovaScreen (NVS) Enzymatic Assay for human Elastase (AID 2283153). The method, boiled down:
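Cell-free elastase from human neutrophils, 1.5 h after dosing, activity read by absorbance. Primary screen in duplicate at 25 uM; hits (e.g., 30% inhibition) rerun in singleton concentration-response up to 50 uM, fitted versus DMSO.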

In another assay the target is Caspase-3 (Homo sapiens) (UniProt P42574). The assay can be described thus: NVS_ENZ_hCASP3: NovaScreen (NVS) Enzymatic Assay for human Caspase 3 (CASP3) (AID 2283139). Put shortly: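 Recombinant human caspase-3 from E. coli with a fluorogenic substrate, read by fluorescence 1 h after dosing. Primary screen in duplicate at 25 uM. Actives (for example ≥30% inhibition) rerun as concentration-response up to 50 uM.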

Assay [12] has as its target human Colony Stimulating Factor 1 Receptor (CSF1R), CSF1R (gene 1436) (UniProt P07333). The assay can be described thus: NVS_ENZ_hCSF1R: NovaScreen (NVS) Enzymatic Assay for human Colony Stimulating Factor 1 Receptor (CSF1R) (AID 2283150). Put shortly:
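Cell-free recombinant human CSF1R kinase with fluorescent substrate, product separated by electrophoretic mobility shift; read 1 h after dosing. Primary screen at 25 uM in duplicate, actives then in concentration-response up to 50 uM, relative to DMSO.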

Chain of human Dual Specificity Protein Phosphatase 3 (DUSP3), DUSP3 (gene 1845) (P51452 whole entry, looked up): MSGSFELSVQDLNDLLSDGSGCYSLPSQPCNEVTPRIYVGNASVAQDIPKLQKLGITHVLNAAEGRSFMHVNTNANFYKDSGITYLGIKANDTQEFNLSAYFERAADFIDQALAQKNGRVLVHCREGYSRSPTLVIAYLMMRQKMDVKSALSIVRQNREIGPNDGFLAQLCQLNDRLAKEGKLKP
Chain of human Casein Kinase 2- alpha 2 beta 2 (CK2a2b2), CSNK2A1 (gene 1457) (P68400 whole entry, looked up): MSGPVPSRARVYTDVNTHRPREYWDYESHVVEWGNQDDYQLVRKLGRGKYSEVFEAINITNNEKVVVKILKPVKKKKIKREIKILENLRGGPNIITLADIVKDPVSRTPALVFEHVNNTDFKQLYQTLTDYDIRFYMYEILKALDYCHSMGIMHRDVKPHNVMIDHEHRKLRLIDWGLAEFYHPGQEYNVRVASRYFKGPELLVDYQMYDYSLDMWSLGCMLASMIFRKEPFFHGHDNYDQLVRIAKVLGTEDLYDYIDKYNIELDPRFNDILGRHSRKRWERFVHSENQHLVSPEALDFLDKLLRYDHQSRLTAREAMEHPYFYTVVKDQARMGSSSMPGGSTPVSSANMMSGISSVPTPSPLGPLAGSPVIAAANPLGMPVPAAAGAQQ
Chain of human AKT serine/threonine Kinase 1 (AKT1), AKT1 (gene 207) (P31749 whole entry, looked up): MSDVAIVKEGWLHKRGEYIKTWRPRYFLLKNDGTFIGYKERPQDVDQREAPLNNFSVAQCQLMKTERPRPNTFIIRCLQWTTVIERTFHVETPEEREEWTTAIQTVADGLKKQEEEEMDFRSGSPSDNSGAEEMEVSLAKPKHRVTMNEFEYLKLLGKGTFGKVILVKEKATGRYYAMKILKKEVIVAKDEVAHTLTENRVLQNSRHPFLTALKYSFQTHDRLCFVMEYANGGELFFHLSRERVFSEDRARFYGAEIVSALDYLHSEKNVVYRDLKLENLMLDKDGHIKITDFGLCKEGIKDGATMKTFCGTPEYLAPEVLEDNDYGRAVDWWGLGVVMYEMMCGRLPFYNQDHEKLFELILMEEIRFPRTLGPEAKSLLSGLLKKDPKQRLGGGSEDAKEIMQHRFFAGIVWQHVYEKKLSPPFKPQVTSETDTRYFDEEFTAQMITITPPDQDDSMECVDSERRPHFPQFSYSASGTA
Chain of human AKT serine/threonine Kinase 2 (AKT2), AKT2 (gene 208) (P31751 whole entry, looked up): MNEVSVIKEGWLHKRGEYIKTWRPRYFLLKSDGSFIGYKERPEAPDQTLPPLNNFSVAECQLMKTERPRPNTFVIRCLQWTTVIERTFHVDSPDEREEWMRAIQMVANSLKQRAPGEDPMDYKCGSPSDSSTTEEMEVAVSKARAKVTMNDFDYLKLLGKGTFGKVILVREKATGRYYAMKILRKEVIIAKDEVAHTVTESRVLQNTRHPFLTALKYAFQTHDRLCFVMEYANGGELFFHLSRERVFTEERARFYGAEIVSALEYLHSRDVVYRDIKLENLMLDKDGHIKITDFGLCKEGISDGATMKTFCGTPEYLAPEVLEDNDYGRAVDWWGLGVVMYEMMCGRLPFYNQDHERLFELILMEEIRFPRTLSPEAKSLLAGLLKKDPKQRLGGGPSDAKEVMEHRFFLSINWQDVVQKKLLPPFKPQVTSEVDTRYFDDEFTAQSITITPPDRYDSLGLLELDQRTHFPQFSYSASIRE
Chain of human Aurora Kinase A - serine/threonine-protein Kinase 6 (AurA), AURKA (gene 6790) (O14965 whole entry, looked up): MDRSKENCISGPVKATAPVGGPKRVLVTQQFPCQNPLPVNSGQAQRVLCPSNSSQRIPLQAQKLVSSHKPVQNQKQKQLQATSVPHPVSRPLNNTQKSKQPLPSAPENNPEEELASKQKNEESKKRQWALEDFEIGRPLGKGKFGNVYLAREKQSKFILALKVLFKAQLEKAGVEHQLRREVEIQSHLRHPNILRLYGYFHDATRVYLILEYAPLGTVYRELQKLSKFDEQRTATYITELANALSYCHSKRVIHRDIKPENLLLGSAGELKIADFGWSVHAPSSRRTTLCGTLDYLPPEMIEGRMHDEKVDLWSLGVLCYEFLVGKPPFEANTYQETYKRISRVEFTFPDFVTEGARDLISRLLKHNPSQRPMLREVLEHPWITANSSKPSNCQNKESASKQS
Chain of human Beta-secretase (BACE), BACE1 (gene 23621) (P56817 whole entry, looked up): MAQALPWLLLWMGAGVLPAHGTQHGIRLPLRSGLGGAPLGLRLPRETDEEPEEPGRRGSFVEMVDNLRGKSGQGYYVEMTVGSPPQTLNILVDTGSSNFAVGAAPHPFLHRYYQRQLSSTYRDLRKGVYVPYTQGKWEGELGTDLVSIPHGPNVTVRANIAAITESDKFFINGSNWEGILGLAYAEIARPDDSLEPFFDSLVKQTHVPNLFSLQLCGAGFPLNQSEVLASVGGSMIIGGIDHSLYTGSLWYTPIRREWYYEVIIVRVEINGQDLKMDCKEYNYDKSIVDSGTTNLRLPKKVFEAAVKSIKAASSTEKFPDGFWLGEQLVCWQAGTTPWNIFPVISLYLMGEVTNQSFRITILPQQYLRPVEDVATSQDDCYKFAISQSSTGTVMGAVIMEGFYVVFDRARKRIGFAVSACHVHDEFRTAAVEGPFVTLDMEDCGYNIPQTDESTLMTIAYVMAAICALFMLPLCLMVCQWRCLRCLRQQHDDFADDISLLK
Chain of human Ephrin type-B Receptor 1 (EphB1), EPHB1 (gene 2047) (P54762 whole entry, looked up): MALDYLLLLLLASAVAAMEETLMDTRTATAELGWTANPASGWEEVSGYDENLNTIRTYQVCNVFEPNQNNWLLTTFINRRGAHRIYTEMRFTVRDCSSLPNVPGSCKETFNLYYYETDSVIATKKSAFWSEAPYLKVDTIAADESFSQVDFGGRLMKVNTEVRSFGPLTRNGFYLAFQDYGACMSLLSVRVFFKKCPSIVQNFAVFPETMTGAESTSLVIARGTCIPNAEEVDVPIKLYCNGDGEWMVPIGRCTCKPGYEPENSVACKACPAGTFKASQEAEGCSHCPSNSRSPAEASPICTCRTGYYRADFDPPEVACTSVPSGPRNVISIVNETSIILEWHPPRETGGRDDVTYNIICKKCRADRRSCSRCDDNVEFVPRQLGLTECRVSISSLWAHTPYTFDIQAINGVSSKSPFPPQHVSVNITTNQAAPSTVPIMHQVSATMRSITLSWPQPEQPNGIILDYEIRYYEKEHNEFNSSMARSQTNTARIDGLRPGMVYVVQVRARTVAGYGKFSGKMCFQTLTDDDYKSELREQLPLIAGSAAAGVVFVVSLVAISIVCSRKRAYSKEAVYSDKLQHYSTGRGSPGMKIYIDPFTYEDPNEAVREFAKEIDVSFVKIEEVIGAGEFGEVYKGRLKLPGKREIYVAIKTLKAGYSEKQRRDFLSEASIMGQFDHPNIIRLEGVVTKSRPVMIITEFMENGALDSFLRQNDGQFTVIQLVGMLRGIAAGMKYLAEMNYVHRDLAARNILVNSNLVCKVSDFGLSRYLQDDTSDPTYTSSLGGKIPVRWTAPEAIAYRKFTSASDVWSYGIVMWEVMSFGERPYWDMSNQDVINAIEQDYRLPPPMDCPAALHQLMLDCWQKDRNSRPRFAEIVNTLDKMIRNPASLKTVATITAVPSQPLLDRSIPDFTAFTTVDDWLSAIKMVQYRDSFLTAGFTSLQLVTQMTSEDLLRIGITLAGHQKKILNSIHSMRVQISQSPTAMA
Chain of human Elastase, ELANE (gene 1991) (P08246 whole entry, looked up): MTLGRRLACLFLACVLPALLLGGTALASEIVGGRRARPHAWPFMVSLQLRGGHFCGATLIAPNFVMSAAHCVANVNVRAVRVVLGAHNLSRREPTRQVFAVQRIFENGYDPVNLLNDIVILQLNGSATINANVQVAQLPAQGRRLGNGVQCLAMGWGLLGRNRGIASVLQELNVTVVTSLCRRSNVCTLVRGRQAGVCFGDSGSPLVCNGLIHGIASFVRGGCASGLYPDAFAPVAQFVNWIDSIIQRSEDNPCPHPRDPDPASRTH
Chain of Caspase-1 (Homo sapiens) (P29466 whole entry, looked up): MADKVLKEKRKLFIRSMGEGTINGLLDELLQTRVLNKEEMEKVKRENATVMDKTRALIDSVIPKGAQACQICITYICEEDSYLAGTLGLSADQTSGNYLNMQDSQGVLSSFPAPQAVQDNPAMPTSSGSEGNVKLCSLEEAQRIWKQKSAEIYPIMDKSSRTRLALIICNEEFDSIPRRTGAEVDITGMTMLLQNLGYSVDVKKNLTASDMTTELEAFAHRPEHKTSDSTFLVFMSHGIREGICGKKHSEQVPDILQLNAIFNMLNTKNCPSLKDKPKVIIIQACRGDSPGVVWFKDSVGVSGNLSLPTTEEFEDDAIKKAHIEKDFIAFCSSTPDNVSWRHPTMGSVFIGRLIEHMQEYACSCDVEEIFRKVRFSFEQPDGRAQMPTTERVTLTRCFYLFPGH
Chain of human AMP-activated Protein Kinase, alpha 1 (AMPKa1), PRKAA1 (gene 5562) (Q13131 whole entry, looked up): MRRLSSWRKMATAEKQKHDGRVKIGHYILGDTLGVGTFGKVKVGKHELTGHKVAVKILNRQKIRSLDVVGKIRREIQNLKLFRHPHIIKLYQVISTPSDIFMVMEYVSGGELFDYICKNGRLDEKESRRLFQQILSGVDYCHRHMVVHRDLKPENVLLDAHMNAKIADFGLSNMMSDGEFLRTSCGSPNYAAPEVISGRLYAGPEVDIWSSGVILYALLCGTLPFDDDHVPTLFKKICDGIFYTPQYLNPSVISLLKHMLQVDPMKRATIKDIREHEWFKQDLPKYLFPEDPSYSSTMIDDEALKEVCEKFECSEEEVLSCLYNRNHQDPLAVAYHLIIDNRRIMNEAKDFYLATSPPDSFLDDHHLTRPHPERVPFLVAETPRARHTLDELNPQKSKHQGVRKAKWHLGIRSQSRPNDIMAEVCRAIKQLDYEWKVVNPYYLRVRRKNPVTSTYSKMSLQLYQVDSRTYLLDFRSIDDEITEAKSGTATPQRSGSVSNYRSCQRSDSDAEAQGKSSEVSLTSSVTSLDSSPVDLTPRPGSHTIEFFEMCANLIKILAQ
Chain of human Acid Phosphatase 1 (ACP1), ACP1 (gene 52) (P24666 whole entry, looked up): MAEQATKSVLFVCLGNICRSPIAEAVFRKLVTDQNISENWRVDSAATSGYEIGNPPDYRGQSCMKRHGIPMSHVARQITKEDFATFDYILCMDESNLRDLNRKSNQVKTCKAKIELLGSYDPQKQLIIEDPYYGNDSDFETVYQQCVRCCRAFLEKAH

In the case of `CNC(=O)CSP(=S)(OC)OC`, the call in assay [1] and in [2] was inactive.
`CC(C)N(C(=O)COc1nnc(C(F)(F)F)s1)c1ccc(F)cc1`: the compound was called inactive with CDK2 (gene 1017).
For orientation: AC50 means the concentration giving half of the maximal activity seen. Consider `CCC(C)(C)C(=O)OC1=C(c2ccc(Cl)cc2Cl)C(=O)OC12CCCCC2`, for which, in [3], the concentration at half-maximal activity (AC50) was 17.6 µM (active). Moreover, the compound was called inactive in [4].
Take `N#Cc1c(Cl)c(Cl)c(Cl)c(C#N)c1Cl`: the AC50 in assay [5] is 4.96 µM (active); in assay [7] it was 33.6 µM (active); in [8], 17.7 µM (active). For the same compound, the result in assay [1], in assay [6] and in assay [4] was inactive.
Take `Cc1cc(C)nc(NC(=O)NS(=O)(=O)c2ccccc2C(=O)OC2COC2)n1`: the compound was called inactive in [6].
On to `O=C(O)C(F)(F)C(F)(F)C(F)(F)C(F)(F)C(F)(F)C(F)(F)C(F)(F)F`, for which the compound was classed as inactive (with Caspase-1 (Homo sapiens); in [9]; in assay [10]; in assay [6]; in assay [4]; in assay [8]). The compound was called inactive in [11]. Further, the concentration at half-maximal activity (AC50) in [3] is 3.58 µM (active) and 1.2 µM (active).
For the compound `O=C(O)CCCOc1ccc(Cl)cc1Cl`, the AC50 in [7] is 19 µM (active).
For `O=C(Nc1ccccc1)Nc1cnns1`, the AC50 in assay [3] was 10.7 µM (active); in [7], 10.9 µM (active). Besides, the compound was called inactive in [4].
On to `CCOC1Oc2ccc(OS(C)(=O)=O)cc2C1(C)C` (stereo unspecified), for which the result (with Caspase-3 (Homo sapiens); in assay [12]) was inactive.
In the case of `O=C(O)COc1ccc(Cl)cc1Cl`, the AC50 in assay [7] was 19.7 µM (active). In addition, in [2], the compound was classed as inactive.
For the compound `COC(=O)c1ccccc1CS(=O)(=O)NC(=O)Nc1nc(OC)cc(OC)n1`, the call in assay [1] was inactive.
Turning to `CC1(C)C(C=C(Cl)Cl)C1C(=O)OC(C#N)c1ccc(F)c(Oc2ccccc2)c1` (stereo unspecified), the compound was classed as inactive (in the assay with Caspase-1 (Homo sapiens); in assay [12]; in assay [11]). Also, the half-maximal activity concentration (AC50) in [3] is 3.31 µM (active).
Take `CC[C@H](C)[C@H]1O[C@]2(C=C[C@@H]1C)C[C@@H]1C[C@@H](C/C=C(\C)[C@@H](O[C@H]3C[C@H](OC)[C@@H](O[C@H]4C[C@H](OC)[C@@H](O)[C@H](C)O4)[C@H](C)O3)[C@@H](C)/C=C/C=C3\CO[C@@H]4[C@H](O)C(C)=C[C@@H](C(=O)O1)[C@]34O)O2` (tested in a mixture with another compound): the AC50 in assay [5] is 31.2 µM (active); in assay [8] it was 2.74 µM (active). Besides, the call in [2] was inactive.
